# Results published in PubChem BioAssay.
# The source made the active and inactive calls.
# Key:
# [1] = tested on: PRMT1 (protein arginine N-methyltransferase 1); assay: PRMT1 binders on small-molecule microarrays, primary screen, biochemical, small-molecule microarray, 635 nm fluorescence (AID 1088); settings: small-molecule microarray binding, higher = more signal;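 note: binding of Prmt1 protein to compounds spotted on small-molecule microarray slides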
# [2] = yeast growth modulation, basal conditions, primary screen, YJM789 clinical isolate, OD600, 24 h (AID 1089);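 note: growth of clinical yeast isolate S. cerevisiae YJM 789 seeded 1000 cells per well; test concentration not given here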; settings: S. cerevisiae YJM789 growth, higher = more signal, called active from +8 up or from −8 down
# [3] = fission yeast growth modulation, primary screen, strain 972, OD600, 24 h, no modulator (AID 1090);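 note: basal condition with compound alone and no growth modifier present; test concentration not given here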; settings: S. pombe 972 growth, higher = more signal, called active from +8 up or from −8 down
# [4] = S. cerevisiae growth modulation with rapamycin, primary screen, strain BY4716, OD600, 96 h (AID 1091); settings: higher = more signal, called active from +8 up or from −8 down; note: test concentration not given here
# [5] = molecular target: Torsin-1A-interacting protein 2 (Homo sapiens) (UniProt Q8NFQ8); assay: LULL1 binders on small-molecule microarray, primary screen, cell lysate, human LULL1 lysate, 635/667 nm fluorescence (AID 1092); settings: hLULL1 lysate binding, 635 nm fluorescence, higher = more signal;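 note: probe is lysate of COS7 cells overexpressing human LULL1; score merges per-feature 667 nm fluorescence with signal-to-noise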
# [6] = E. coli growth modulation, two-sided OD650, primary screen, E. coli filamentation project, strain DRC41, 24 h (AID 1093); settings: OD650, 24 h, higher = more signal, called active from +8 up or from −8 down;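 note: MC1000 strain lacking acrAB efflux and sulA so SOS filamentation is blocked; test concentration not given here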
# [7] = small-molecule microarray binders of probe aLefty2, primary screen, biochemical, biotinylated probe, 635/667 nm fluorescence (AID 1094); settings: higher = more signal;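 note: score merges spot fluorescence near 667 nm with spot signal-to-noise ratio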
# [8] = tested on: Noggin (protein binding on small-molecule microarray); assay: Noggin binders on small-molecule microarray, primary screen, biochemical, 635/667 nm fluorescence (AID 1095); settings: 635 nm fluorescence, higher = more signal;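 note: score merges 667 nm feature fluorescence with signal to noise over triplicate slides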
# [9] = molecular target: Neurogenic locus notch homolog protein 3 (Homo sapiens) (UniProt Q9UM47); assay: NOTCH3 binders on small-molecule microarray, primary screen, biochemical, 635/667 nm fluorescence (AID 1096); settings: NOTCH3 binding, 635 nm fluorescence, higher = more signal
# [10] = small-molecule microarray binders of probe aEGFR, primary screen, biochemical, biotinylated probe, 635/667 nm fluorescence (AID 1097); settings: higher = more signal;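 note: probe is a biotinylated anti-EGFR antibody binding compounds printed on slides; score combines fluorescence near 667 nm and signal to noise of each spot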
# [11] = tested on: Plasmodium falciparum Sir2 (PF13_0152, Sir2A); assay: pfSir2 binders on small-molecule microarrays, primary screen, biochemical, small-molecule microarray, 635 nm fluorescence (AID 1098); settings: small-molecule microarray binding, fluorescence 635 nm; higher = more signal;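 note: score merges spot fluorescence intensity with its signal-to-noise ratio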
# [12] = small-molecule microarray binders of probe aDKK1, primary screen, biochemical, biotinylated probe, 635/667 nm fluorescence (AID 1099); settings: higher = more signal;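 note: score merges 667nm spot fluorescence with signal to noise across triplicate slides; reference of the scale not given here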
# [13] = small-molecule microarray binders of probe aCHRDL2, primary screen, biochemical, biotinylated probe, 635/667 nm fluorescence (AID 1100); settings: higher = more signal
# [14] = splicing luciferase reporter signal modulators, primary screen, spliceosome inhibition project, cell-based, HEK293, splice +/- reporter (AID 1101); settings: luminescence, 24 h, higher = more signal, called active from +8 up or from −8 down;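 note: HEK293 cells carrying a splicing-competent luciferase reporter gene; test concentration not given here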
# [15] = molecular target: Fibroblast growth factor 10 (Homo sapiens) (UniProt O15520); assay: FGF10 binders on small-molecule microarrays, primary screen, biochemical, small-molecule microarray, 635 nm fluorescence (AID 1102); settings: FGF10 binding, fluorescence 635 nm, higher = more signal
# [16] = tested on: glycogen synthase kinase-3 (GSK3A per assay name; protocol says GSK3B); assay: GSK3 binders on small-molecule microarrays, primary screen, biochemical, small-molecule microarray, 635 nm fluorescence, GSK3A (AID 1103); settings: small-molecule microarray binding, fluorescence 635 nm; higher = more signal; note: the record names both GSK3A and GSK3B
# [17] = molecular target: Epidermal growth factor receptor (Homo sapiens) (UniProt P00533); assay: EGFR binders on small-molecule microarrays, primary screen, biochemical, small-molecule microarray, 635 nm fluorescence (AID 1104); settings: EGFR binding, higher = more signal;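 note: score merges 667 nm emission intensity with spot signal to noise over triplicate slides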
# [18] = molecular target: Follistatin-related protein 3 (Homo sapiens) (UniProt O95633); assay: FSTL3 binders on small-molecule microarrays, primary screen, biochemical, small-molecule microarray, 635 nm fluorescence (AID 1105); settings: FSTL3 binding, higher = more signal;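 note: score merges emission near 667 nm and signal to noise per printed spot across three slides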
# [19] = molecular target: Dickkopf-related protein 1 (Homo sapiens) (UniProt O94907); assay: DKK1 binders on small-molecule microarrays, primary screen, biochemical, small-molecule microarray, 635 nm fluorescence scan (AID 1106); settings: DKK1 binding, higher = more signal;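 note: score merges emission near 667 nm with signal to noise over three replicate slides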
# [20] = tested on: Inhibin beta A chain (activin A); assay: INHBA (activin A) binders on microarrays, primary screen, biochemical, small-molecule microarray, 635 nm fluorescence scan (AID 1107); settings: small-molecule microarray binding, higher = more signal;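 note: mouse activin A protein probed at 4.33 µg/mL on printed slides; score merges bound-protein fluorescence near 667 nm with spot signal-to-noise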
# Sequence of Torsin-1A-interacting protein 2 (Homo sapiens) (Q8NFQ8 whole entry, looked up): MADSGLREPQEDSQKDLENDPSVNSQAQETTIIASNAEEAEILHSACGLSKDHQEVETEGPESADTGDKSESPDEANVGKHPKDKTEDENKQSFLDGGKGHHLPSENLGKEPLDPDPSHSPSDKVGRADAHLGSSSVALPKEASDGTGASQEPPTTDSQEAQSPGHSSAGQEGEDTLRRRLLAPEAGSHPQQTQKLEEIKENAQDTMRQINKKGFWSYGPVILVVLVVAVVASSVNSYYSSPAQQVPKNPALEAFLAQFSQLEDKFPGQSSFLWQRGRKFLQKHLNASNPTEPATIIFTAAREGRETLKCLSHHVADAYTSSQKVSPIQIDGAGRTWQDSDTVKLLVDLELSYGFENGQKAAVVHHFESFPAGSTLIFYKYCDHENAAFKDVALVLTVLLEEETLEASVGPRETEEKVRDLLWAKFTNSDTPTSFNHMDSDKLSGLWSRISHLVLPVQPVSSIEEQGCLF
# Sequence of Neurogenic locus notch homolog protein 3 (Homo sapiens) (Q9UM47 whole entry, looked up): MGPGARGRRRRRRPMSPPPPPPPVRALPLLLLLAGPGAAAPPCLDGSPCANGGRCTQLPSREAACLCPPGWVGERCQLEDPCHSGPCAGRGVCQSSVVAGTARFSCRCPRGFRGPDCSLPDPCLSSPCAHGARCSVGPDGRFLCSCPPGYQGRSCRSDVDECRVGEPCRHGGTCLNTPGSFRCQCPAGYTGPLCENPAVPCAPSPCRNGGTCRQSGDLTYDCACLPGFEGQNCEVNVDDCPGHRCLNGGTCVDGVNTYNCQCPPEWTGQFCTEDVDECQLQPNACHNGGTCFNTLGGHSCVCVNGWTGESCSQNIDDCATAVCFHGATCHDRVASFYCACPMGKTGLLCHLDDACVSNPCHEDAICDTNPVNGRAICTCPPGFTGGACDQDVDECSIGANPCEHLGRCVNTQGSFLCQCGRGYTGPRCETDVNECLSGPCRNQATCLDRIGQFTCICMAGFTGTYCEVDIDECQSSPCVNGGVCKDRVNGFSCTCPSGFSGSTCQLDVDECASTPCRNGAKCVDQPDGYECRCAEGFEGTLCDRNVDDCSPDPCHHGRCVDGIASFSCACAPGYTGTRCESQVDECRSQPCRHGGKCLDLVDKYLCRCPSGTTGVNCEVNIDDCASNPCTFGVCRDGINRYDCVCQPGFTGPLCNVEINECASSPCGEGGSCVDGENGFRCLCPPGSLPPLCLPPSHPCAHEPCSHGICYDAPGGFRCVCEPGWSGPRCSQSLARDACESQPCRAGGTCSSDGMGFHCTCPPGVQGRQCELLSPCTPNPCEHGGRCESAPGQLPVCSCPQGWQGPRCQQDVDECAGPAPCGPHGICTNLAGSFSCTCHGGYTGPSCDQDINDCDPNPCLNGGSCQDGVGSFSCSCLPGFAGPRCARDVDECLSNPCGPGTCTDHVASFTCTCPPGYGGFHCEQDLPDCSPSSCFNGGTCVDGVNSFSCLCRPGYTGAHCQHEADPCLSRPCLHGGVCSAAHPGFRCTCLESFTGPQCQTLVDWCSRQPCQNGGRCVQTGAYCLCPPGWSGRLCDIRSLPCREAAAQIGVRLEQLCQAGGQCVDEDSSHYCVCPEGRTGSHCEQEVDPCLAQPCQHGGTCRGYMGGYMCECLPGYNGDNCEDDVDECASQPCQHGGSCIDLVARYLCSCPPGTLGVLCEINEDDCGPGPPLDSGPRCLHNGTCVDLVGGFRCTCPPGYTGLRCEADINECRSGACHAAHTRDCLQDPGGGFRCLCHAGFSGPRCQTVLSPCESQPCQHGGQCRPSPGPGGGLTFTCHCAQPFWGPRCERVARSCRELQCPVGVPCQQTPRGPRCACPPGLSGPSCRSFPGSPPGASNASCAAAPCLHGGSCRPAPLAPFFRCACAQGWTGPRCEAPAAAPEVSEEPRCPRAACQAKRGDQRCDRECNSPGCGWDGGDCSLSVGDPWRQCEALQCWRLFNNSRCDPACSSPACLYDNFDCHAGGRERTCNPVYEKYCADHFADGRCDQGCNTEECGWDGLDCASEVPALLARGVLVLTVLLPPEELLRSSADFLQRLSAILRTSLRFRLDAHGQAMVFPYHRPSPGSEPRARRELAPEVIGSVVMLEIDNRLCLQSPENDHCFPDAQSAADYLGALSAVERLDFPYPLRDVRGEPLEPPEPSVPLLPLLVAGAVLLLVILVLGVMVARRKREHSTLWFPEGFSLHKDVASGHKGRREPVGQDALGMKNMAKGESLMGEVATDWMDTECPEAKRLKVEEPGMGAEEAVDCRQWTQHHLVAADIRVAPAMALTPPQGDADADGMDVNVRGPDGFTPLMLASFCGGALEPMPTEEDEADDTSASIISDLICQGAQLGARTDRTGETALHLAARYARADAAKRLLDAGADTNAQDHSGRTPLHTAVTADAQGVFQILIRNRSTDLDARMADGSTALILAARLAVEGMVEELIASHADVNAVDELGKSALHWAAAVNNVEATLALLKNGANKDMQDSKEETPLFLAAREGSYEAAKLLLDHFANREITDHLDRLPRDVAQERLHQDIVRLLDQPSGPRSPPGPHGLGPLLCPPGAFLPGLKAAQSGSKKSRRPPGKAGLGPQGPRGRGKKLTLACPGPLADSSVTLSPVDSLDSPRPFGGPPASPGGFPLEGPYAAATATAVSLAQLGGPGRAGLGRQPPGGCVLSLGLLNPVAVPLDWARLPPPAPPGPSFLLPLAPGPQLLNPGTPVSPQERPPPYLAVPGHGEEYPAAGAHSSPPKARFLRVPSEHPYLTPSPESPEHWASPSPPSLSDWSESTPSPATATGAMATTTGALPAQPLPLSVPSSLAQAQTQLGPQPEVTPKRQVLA
# Sequence of Follistatin-related protein 3 (Homo sapiens) (O95633 whole entry, looked up): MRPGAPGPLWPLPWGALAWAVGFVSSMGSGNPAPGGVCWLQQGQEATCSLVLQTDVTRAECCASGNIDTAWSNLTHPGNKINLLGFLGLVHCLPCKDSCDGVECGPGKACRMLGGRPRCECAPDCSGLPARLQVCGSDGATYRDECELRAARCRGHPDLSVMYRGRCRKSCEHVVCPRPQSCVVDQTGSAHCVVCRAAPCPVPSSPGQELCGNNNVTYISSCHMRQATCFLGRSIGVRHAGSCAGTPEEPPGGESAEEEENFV
# Sequence of Epidermal growth factor receptor (Homo sapiens) (P00533 whole entry, looked up): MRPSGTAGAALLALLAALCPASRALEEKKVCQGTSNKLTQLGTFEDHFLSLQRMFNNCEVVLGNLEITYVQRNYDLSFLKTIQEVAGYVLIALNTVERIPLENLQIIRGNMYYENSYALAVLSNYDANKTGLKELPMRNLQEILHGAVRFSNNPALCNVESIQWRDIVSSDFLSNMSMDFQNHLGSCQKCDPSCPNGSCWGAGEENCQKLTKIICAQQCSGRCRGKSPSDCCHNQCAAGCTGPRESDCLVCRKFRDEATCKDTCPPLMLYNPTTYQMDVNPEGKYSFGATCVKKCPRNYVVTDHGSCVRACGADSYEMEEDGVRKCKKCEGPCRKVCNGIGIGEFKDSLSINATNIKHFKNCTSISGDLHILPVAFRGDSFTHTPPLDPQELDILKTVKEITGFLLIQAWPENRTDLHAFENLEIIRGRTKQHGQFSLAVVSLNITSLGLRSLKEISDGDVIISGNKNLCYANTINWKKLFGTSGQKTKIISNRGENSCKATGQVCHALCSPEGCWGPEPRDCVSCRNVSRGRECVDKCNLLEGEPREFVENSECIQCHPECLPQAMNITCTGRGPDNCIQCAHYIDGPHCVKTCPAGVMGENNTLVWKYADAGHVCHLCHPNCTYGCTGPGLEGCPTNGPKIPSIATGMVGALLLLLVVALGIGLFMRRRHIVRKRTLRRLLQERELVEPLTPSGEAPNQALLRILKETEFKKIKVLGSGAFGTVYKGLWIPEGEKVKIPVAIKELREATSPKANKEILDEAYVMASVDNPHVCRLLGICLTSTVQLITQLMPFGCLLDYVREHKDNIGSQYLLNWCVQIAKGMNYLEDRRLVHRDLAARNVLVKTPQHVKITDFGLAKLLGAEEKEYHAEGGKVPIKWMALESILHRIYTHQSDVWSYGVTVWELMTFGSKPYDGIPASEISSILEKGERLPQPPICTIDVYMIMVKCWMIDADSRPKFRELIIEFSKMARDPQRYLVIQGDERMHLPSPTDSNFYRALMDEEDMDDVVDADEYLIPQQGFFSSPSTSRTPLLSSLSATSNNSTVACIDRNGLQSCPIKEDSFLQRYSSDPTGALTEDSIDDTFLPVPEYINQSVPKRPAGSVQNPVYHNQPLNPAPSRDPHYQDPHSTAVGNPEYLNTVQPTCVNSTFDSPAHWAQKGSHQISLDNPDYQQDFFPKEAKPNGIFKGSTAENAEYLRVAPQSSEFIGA
# Sequence of Fibroblast growth factor 10 (Homo sapiens) (O15520 whole entry, looked up): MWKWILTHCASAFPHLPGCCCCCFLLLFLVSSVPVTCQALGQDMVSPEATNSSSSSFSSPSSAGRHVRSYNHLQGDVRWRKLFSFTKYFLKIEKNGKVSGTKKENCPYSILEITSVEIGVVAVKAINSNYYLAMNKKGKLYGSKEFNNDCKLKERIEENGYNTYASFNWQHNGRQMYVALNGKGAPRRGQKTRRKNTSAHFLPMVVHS
# Sequence of Dickkopf-related protein 1 (Homo sapiens) (O94907 whole entry, looked up): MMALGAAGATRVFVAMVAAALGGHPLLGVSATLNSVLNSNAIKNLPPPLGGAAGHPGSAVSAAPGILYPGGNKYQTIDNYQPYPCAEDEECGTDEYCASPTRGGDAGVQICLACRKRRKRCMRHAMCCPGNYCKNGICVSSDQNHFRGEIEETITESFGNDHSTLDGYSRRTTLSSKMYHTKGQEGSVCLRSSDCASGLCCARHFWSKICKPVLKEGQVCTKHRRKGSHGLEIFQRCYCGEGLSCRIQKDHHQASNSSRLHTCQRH
Structure (SMILES),composite z-score [1],z-score [2],z-score [3],z-score [4],composite z-score [5],z-score [6],composite z-score [7],composite z-score [8],composite z-score [9],composite z-score [10],composite z-score [11],composite z-score [12],composite z-score [13],z-score [14],composite z-score [15],composite z-score [16],composite z-score [17],composite z-score [18],composite z-score [19],composite z-score [20]
O=C1NC(=O)C2C1C=CC(C(O)c1ccc(F)cc1)N2Nc1ccccn1 (stereo not given),0.477,0.128 (inactive),0.42 (inactive),0.333 (inactive),2.64,-1.83 (inactive),-0.103,-0.0682,-0.0883,-0.0271,1.06,-0.118,0.243,1.23 (inactive),0.138,-0.371,0.255,-0.0918,0.297,0.877
COC(=O)[C@@]1(CCC(=O)OC(C)(C)C)N=C(c2ccc(OCCCO)cc2)O[C@H]1c1ccccc1CN=[N+]=[N-],0.373,0.0206 (inactive),0.646 (inactive),9.66 (active),1.85,1.08 (inactive),-0.0963,0.201,0.235,-0.0418,1.3,0.425,0.87,1.29 (inactive),-0.035,-0.546,-0.827,0.157,-0.346,0.282
CO[C@H]1O[C@H](CO)[C@@H](OC(=O)Nc2ccc(C(F)(F)F)cc2)[C@H](OC(=O)Nc2ccccc2-c2ccccc2)[C@H]1OC(=O)Nc1ccccc1-c1ccccc1,1.54,1.32 (inactive),2.36 (inactive),29.9 (active),3.29,0.0918 (inactive),0.0079,1.21,1.06,0.0108,1.29,0.13,0.411,-1.03 (inactive),1.52,1.35,0.223,1.15,0.162,0.436
C=C(CC1([C@@H](NP(=O)(c2ccccc2)c2ccccc2)[C@H]2C[C@@H]2CCN(C(=O)OCC)S(=O)(=O)c2ccc(C)cc2)CC1)c1ccccc1,-0.362,0.585 (inactive),0.722 (inactive),3.51 (inactive),2.98,-0.926 (inactive),0.502,0.229,1.02,0.104,0.827,1.31,1.23,-2.39 (inactive),0.429,0.288,0.0577,0.748,-0.636,1.17
C=CCC(OC(C)=O)[C@@H]1[C@@H](N(Cc2ccc(-c3cccc(C(F)(F)F)c3)o2)C(=O)c2cccc3ccccc23)c2cc(OCCCO)ccc2N1C(=O)c1ccc2ccccc2c1 (stereo not given in full),-0.429,0.611 (inactive),0.609 (inactive),-0.549 (inactive),-0.255,0.0268 (inactive),-0.0728,0.307,-0.1,-0.122,0.542,0.0086,0.256,-0.874 (inactive),0.119,-1.08,0.142,0.317,0.289,1.2
C=C(COC)/C(=C/C[C@H](OC(=O)c1ccncc1)c1cccc(OCCO)c1)c1cnc2ccccc2c1,1.54,-2.15 (inactive),-0.677 (inactive),0.0694 (inactive),1.75,-0.0055 (inactive),0.0333,1.53,1.03,-0.0025,0.691,0.199,0.293,0.0664 (inactive),1.05,1.3,0.855,1.45,0.938,1.2
CN(C)C(=O)[C@]1(Cc2ccccc2CN=[N+]=[N-])N=C(c2ccc(OCCCO)cc2)O[C@@H]1c1ccccc1N=[N+]=[N-],1.48,-1.73 (inactive),0.498 (inactive),12.9 (active),3.43,-0.0046 (inactive),0.0369,0.317,0.618,0.0427,1.18,0.805,0.884,-1.27 (inactive),0.939,0.631,-0.205,0.264,-0.0994,0.814
NC(=O)NCC#Cc1ccc2c(c1)[C@]1(C(=O)N2)[C@H](C(=O)Nc2nc3ccccc3s2)[C@H]2C(=O)O[C@H](c3ccccc3)[C@H](c3ccccc3)N2[C@@H]1c1ccc(OCCO)cc1,-0.006,1.83 (inactive),1.87 (inactive),2.18 (inactive),0.963,0.976 (inactive),-0.0616,0.479,0.353,-0.138,-0.478,0.738,1.13,1.37 (inactive),0.253,-0.95,0.0294,0.559,-0.52,0.765
COc1cccc(OC)c1C(=O)O[C@H]1[C@@H]2OC(=O)[C@H](Cc3cccc(Br)c3)C/C=C/C[C@@H](Cc3cccc(Br)c3)C(=O)O[C@H]2[C@@H](OC)O[C@@H]1CO,1.4,-0.372 (inactive),-0.246 (inactive),0.231 (inactive),1.08,-1.17 (inactive),-0.0711,0.8,0.541,-0.0678,-0.178,0.281,0.325,0.0705 (inactive),0.927,0.277,-0.0525,0.735,0.298,0.42
CC(C)[Si](C#CCCCC#N)(O[C@H](c1ccccc1)c1cn([C@H](C)c2ccccc2)nn1)C(C)C,1.48,-0.766 (inactive),-0.415 (inactive),-3.12 (inactive),0.76,0.674 (inactive),0.064,1.08,1.1,-0.152,0.475,0.0086,-0.453,-3.01 (inactive),0.524,0.973,0.22,1.08,0.668,-0.301
